# Results reported in PubChem BioAssay (NCATS).
# Results filed as inconclusive are left out. A call without a number means that no potency is given here. Activity calls are given as the source filed them. Calls follow the shape of the dose curve; as a rule, active = well fitted activation curve with a large enough effect; inconclusive = small, poorly fitted or top-dose-only effect; inactive = flat fitted curve, though single readings scatter.
# Biological target: Nuclear receptor subfamily 1 group I member 2 (Homo sapiens) (UniProt O75469)
# Sequence (O75469 whole entry, looked up): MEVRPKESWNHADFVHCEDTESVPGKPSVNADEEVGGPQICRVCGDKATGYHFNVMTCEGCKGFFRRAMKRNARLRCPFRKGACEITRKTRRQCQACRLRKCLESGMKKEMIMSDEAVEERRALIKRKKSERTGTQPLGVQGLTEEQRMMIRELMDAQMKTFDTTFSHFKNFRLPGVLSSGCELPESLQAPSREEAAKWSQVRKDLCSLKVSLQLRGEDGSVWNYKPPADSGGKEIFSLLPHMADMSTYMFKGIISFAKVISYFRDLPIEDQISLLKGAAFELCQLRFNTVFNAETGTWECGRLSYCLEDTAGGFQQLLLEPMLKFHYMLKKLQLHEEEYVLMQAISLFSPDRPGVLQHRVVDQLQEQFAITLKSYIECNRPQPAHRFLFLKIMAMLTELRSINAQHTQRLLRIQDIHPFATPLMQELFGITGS
# Experiment: Dual reporter qHTS for agonist of Pregnane X Receptor (hPXR) against the NCATS DSHEA and TCM libraries: Luminescence readout (AID 1920059)
# Settings: hPXR dual reporter cells, luciferase luminescence agonist; series mostly up to 40 µM
# Summary of the method: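 Luminescent PXR reporter read (ONE-Glo) after a CellTiter-Fluor viability read, following 24 h, 37C treatment of HepG2 cells stably carrying hPXR-Luc.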
# Potency is read from the fitted curve at half-maximal effect.
row,SMILES,Potency
1,O=C(/C=C/c1ccc(O)c(O)c1)O[C@@H]1CC(C(=O)O)=C[C@@H](O)[C@H]1O,inactive
2,CC(C)=CCCC(C)(OC1OC(COC2OC(CO)C(O)C2O)C(O)C(O)C1O)C1CCC2(C)C1C(O)CC1C3(C)CCC(OC4OC(CO)C(O)C(O)C4OC4OC(CO)C(O)C(O)C4O)C(C)(C)C3CCC12C (configuration not stated),inactive
3,CC[C@H](CC[C@@H](C)[C@H]1CCC2C3CCC4C[C@@H](O)CC[C@]4(C)C3CC[C@@]21C)C(C)C (some centres not stated),inactive
4,O=C(O)CC(O)(C(=O)O)C(O)C(=O)O (configuration not stated),inactive
5,CCCCCC(=O)CC,inactive
6,C=C1CC[C@H](O)C/C1=C\C=C1/CCC[C@]2(C)[C@@H]([C@H](C)CC[C@H](C)C(C)C)CC[C@@H]12,28.2 µM (active)
7,CC1(C)C2CCC1(C)C(O)C2 (configuration not stated),inactive
8,O[C@@H]1[C@@H](O)[C@H](OC/C=C/c2ccccc2)O[C@H](CO[C@@H]2OC[C@H](O)[C@H](O)[C@H]2O)[C@H]1O,inactive
9,CC(=O)O[C@H]1[C@H](O[C@H]2CC[C@]34C[C@]35CC[C@]3(C)[C@@H]([C@@]6(C)CC[C@@H](C(C)(C)O)O6)[C@@H](O)C[C@@]3(C)[C@@H]5C[C@H](O[C@@H]3O[C@H](CO)[C@@H](O)[C@H](O)[C@H]3O)[C@H]4C2(C)C)OC[C@@H](O)[C@@H]1O,inactive
10,OCC1=C[C@@H](O)[C@@H]2C=CO[C@@H](OC3O[C@H](CO)[C@@H](O)[C@H](O)[C@H]3O)[C@H]12 (some centres not stated),inactive
11,CCCCCCCCCC=O,inactive
12,CC(=O)OC1CC2CCC1(C)C2(C)C (configuration not stated),inactive
